This is an account of results in the supplement of paper PMC6378613.

Compound in this experiment: Cc1ccc(-c2ccc3c(ccc4sc5c(c43)NC[C@@H](C)NC5=O)n2)cn1
Description: kinase activity remaining relative to vehicle control; higher = less inhibition. The method, then:
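In vitro radiometric kinase profiling of the MK2 inhibitor PF-3644022 at 0.1, 1 and 10 µM against a panel of kinases (MRC International Centre for Kinase Profiling, Dundee). Read-out is % kinase activity remaining relative to the vehicle control, mean of n=2.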

Sequence of UniProt O96017 (O96017 whole entry, looked up): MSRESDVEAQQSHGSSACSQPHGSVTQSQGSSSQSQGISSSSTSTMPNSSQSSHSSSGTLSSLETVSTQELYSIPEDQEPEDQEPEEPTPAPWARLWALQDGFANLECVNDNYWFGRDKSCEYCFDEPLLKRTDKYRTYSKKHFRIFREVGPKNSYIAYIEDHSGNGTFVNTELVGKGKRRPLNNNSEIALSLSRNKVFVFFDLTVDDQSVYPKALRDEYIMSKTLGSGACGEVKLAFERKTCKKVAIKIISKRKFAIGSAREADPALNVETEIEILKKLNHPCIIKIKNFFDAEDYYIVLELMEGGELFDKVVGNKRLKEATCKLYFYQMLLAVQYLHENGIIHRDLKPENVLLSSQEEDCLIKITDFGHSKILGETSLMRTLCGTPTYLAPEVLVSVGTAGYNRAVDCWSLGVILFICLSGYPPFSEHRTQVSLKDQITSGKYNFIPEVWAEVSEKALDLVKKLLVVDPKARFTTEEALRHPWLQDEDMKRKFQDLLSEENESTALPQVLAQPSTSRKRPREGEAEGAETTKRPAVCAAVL
Sequence of UniProt Q8TDC3 (Q8TDC3 whole entry, looked up): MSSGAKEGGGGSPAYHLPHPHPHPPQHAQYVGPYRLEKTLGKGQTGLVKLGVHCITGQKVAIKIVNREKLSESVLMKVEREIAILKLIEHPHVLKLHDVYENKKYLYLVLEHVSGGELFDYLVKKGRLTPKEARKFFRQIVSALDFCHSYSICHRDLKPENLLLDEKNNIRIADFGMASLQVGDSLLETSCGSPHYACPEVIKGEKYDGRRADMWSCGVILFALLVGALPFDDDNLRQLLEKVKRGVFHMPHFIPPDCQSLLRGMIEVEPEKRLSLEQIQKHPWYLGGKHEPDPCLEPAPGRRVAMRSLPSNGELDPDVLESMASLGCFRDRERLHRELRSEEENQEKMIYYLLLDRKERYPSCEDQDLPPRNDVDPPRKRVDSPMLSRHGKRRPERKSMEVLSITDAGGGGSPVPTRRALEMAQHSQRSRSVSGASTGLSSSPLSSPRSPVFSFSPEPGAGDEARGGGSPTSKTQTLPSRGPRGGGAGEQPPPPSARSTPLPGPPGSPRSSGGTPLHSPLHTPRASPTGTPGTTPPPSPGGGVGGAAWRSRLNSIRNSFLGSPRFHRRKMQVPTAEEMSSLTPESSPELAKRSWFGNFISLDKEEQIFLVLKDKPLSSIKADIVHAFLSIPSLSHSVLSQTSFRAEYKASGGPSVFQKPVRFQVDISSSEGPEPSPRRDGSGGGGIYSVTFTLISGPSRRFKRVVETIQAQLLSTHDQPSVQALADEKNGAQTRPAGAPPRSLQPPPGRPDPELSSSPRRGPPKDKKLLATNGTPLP
Sequence of UniProt Q15569 (Q15569 whole entry, looked up): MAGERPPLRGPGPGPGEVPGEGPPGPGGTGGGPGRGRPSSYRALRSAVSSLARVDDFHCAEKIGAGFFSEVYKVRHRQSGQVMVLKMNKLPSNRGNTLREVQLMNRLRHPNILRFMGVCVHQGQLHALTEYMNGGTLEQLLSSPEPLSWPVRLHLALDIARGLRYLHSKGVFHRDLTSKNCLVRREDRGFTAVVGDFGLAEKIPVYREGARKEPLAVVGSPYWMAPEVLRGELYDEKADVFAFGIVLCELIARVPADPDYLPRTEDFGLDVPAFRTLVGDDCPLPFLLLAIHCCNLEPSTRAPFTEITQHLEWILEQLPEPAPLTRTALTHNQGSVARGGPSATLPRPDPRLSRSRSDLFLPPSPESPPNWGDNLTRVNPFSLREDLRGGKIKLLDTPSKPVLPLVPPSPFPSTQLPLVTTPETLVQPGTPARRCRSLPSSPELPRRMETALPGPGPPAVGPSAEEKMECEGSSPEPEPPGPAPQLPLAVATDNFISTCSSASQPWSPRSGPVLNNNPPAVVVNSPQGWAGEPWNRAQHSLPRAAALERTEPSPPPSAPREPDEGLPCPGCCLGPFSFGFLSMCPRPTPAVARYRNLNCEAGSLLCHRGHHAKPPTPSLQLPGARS
Sequence of UniProt Q15418 (Q15418 whole entry, looked up): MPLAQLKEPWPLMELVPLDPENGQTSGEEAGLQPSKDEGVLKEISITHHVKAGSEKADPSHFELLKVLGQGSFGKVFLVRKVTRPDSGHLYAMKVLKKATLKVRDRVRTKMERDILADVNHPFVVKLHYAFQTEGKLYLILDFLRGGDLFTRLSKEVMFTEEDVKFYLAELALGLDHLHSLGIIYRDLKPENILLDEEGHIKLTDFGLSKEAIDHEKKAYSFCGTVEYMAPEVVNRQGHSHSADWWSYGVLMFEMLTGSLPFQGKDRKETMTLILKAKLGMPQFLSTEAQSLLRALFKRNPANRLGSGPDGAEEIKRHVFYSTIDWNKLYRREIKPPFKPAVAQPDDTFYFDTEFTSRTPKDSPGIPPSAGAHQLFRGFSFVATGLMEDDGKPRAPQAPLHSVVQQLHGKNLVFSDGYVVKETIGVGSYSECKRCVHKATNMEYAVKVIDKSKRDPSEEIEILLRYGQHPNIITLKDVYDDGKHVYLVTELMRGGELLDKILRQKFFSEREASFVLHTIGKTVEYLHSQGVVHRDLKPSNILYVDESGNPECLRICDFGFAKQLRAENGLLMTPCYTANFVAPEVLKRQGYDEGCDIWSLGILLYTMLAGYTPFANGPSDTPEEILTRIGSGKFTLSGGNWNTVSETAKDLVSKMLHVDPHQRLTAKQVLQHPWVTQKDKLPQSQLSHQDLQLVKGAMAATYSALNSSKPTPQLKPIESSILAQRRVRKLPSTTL
Sequence of UniProt Q14012 (Q14012 whole entry, looked up): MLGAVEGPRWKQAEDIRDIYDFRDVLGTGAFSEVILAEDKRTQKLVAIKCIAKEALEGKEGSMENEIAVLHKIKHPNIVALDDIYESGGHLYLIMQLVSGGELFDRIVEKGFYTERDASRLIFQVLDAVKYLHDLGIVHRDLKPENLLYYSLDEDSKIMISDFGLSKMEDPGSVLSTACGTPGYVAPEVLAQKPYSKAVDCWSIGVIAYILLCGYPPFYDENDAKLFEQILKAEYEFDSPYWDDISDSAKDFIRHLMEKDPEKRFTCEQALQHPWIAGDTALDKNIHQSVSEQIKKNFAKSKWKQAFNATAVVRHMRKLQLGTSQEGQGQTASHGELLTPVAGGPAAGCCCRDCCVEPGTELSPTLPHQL
Sequence of UniProt Q9P286 (Q9P286 whole entry, looked up): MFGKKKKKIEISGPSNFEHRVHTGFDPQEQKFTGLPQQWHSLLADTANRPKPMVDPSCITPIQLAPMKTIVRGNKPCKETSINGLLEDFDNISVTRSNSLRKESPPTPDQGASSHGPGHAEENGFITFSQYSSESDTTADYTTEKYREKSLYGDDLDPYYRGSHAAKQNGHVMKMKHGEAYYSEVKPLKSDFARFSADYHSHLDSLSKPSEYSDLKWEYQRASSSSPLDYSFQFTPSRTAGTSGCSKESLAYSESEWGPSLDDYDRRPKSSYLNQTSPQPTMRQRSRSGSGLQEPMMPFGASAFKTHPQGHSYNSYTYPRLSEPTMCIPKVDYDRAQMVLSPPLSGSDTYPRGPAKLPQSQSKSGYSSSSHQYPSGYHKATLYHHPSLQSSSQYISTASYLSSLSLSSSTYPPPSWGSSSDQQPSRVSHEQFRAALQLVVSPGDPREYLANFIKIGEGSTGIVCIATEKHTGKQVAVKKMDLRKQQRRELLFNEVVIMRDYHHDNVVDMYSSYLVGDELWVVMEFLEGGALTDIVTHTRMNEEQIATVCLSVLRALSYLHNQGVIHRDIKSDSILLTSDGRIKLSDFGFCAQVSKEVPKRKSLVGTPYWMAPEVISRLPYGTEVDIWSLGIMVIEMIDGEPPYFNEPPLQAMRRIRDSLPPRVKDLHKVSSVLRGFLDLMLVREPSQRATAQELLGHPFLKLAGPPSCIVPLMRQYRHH
Sequence of UniProt Q16832 (Q16832 whole entry, looked up): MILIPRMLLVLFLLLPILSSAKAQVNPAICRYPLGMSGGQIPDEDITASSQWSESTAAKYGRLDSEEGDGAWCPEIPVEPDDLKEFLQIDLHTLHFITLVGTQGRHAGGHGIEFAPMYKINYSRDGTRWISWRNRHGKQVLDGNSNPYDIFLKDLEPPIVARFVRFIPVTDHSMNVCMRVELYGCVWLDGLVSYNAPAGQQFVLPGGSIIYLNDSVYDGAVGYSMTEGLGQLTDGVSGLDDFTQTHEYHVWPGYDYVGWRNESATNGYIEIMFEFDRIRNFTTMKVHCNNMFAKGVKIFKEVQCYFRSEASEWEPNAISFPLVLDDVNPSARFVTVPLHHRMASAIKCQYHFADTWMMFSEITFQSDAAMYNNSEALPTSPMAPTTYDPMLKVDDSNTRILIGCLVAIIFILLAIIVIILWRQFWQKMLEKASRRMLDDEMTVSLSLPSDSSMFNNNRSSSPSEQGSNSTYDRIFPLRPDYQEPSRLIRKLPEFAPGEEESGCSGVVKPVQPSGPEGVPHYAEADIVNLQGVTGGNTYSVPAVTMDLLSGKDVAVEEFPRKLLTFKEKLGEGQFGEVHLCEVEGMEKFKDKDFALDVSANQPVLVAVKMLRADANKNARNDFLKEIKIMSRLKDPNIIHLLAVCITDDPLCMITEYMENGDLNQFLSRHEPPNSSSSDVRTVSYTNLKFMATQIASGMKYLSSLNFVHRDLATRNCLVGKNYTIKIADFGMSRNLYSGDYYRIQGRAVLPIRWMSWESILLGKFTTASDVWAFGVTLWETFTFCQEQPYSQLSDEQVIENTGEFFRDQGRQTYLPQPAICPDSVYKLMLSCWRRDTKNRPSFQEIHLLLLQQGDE

FGF-R1: the kinase activity remaining (inhibitor concentration 0.1 µM) was found to be 95%, the kinase activity remaining (inhibitor concentration 1 µM) amounted to 91% and the kinase activity remaining (inhibitor concentration 10 µM) was found to be 68%.

As for MEKK1 (UniProt Q13233), the kinase activity remaining amounted to 102% (inhibitor concentration 0.1 µM), 109% (inhibitor concentration 1 µM) and 109% (inhibitor concentration 10 µM).

As for PKC alpha, the kinase activity remaining runs as follows: (inhibitor concentration 0.1 µM) 101%; (inhibitor concentration 1 µM) 113%; (inhibitor concentration 10 µM) 90%.

As to CDK9-Cyclin T1 (UniProt P50750), the kinase activity remaining (inhibitor concentration 0.1 µM) came out at 109%, the kinase activity remaining (inhibitor concentration 1 µM) worked out at 96% and the kinase activity remaining (inhibitor concentration 10 µM) is 51%.

Consider ULK2 (UniProt Q8IYT8), for which the kinase activity remaining by setting is: (inhibitor concentration 0.1 µM) 109%; (inhibitor concentration 1 µM) 121%; (inhibitor concentration 10 µM) 54%.

Consider JNK2 (UniProt P45984), for which the kinase activity remaining (inhibitor concentration 0.1 µM) was found to be 123%, the kinase activity remaining (inhibitor concentration 1 µM) came out at 111% and the kinase activity remaining (inhibitor concentration 10 µM) is 107%.

EIF2AK3 (UniProt Q9NZJ5): the kinase activity remaining (inhibitor concentration 0.1 µM) is 114%, the kinase activity remaining (inhibitor concentration 1 µM) turned out to be 101% and the kinase activity remaining (inhibitor concentration 10 µM) is 73%.

As for DDR2 (UniProt Q16832), the kinase activity remaining (inhibitor concentration 0.1 µM) turned out to be 105%, the kinase activity remaining (inhibitor concentration 1 µM) came to 101% and the kinase activity remaining (inhibitor concentration 10 µM) turned out to be 91%.

As to PIM3 (UniProt Q86V86), the kinase activity remaining by setting is: (inhibitor concentration 0.1 µM) 55%; (inhibitor concentration 1 µM) 18%; (inhibitor concentration 10 µM) 3%.

With MNK2 (UniProt Q9HBH9), the kinase activity remaining by setting is: (inhibitor concentration 0.1 µM) 111%; (inhibitor concentration 1 µM) 51%; (inhibitor concentration 10 µM) 26%.

For MAP4K5 (UniProt Q9Y4K4), the kinase activity remaining by setting is: (inhibitor concentration 0.1 µM) 111%; (inhibitor concentration 1 µM) 108%; (inhibitor concentration 10 µM) 61%.

With BRSK1 (UniProt Q8TDC3), the kinase activity remaining runs as follows: (inhibitor concentration 0.1 µM) 86%; (inhibitor concentration 1 µM) 55%; (inhibitor concentration 10 µM) 29%.

With PKC zeta, the kinase activity remaining runs as follows: (inhibitor concentration 0.1 µM) 115%; (inhibitor concentration 1 µM) 112%; (inhibitor concentration 10 µM) 106%.

MELK (UniProt Q14680): the kinase activity remaining runs as follows: (inhibitor concentration 0.1 µM) 123%; (inhibitor concentration 1 µM) 102%; (inhibitor concentration 10 µM) 77%.

For YES1 (UniProt P07947), the kinase activity remaining by setting is: (inhibitor concentration 0.1 µM) 112%; (inhibitor concentration 1 µM) 89%; (inhibitor concentration 10 µM) 55%.

As for PIM1 (UniProt P11309), the kinase activity remaining runs as follows: (inhibitor concentration 0.1 µM) 93%; (inhibitor concentration 1 µM) 58%; (inhibitor concentration 10 µM) 17%.

In the case of PIM2 (UniProt Q9P1W9), the kinase activity remaining reads like this: (inhibitor concentration 0.1 µM) 103%; (inhibitor concentration 1 µM) 103%; (inhibitor concentration 10 µM) 66%.

As to RSK1 (UniProt Q15418), the kinase activity remaining is, setting by setting: (inhibitor concentration 0.1 µM) 106%; (inhibitor concentration 1 µM) 100%; (inhibitor concentration 10 µM) 76%.

Take PDGFRA (UniProt P16234): the kinase activity remaining came to 104% (inhibitor concentration 0.1 µM), 108% (inhibitor concentration 1 µM) and 104% (inhibitor concentration 10 µM).

As to NUAK1 (UniProt O60285), the kinase activity remaining came to 112% (inhibitor concentration 0.1 µM), 102% (inhibitor concentration 1 µM) and 58% (inhibitor concentration 10 µM).

As for JNK3 (UniProt P53779), the kinase activity remaining was found to be 120% (inhibitor concentration 0.1 µM), 104% (inhibitor concentration 1 µM) and 102% (inhibitor concentration 10 µM).

As to PHK, the kinase activity remaining was found to be 110% (inhibitor concentration 0.1 µM), 91% (inhibitor concentration 1 µM) and 86% (inhibitor concentration 10 µM).

Consider CHK1 (UniProt O14757), for which the kinase activity remaining (inhibitor concentration 0.1 µM) amounted to 139%, the kinase activity remaining (inhibitor concentration 1 µM) amounted to 109% and the kinase activity remaining (inhibitor concentration 10 µM) amounted to 112%.

For the target NEK2a (UniProt P51955), the kinase activity remaining was found to be 108% (inhibitor concentration 0.1 µM), 99% (inhibitor concentration 1 µM) and 88% (inhibitor concentration 10 µM).

Take HIPK1 (UniProt Q86Z02): the kinase activity remaining (inhibitor concentration 0.1 µM) was 111%, the kinase activity remaining (inhibitor concentration 1 µM) was 104% and the kinase activity remaining (inhibitor concentration 10 µM) amounted to 130%.

In the case of SRPK1 (UniProt Q96SB4), the kinase activity remaining runs as follows: (inhibitor concentration 0.1 µM) 89%; (inhibitor concentration 1 µM) 63%; (inhibitor concentration 10 µM) 19%.

As to MARK2 (UniProt Q7KZI7), the kinase activity remaining came out at 116% (inhibitor concentration 0.1 µM), 113% (inhibitor concentration 1 µM) and 95% (inhibitor concentration 10 µM).

Regarding CAMK1 (UniProt Q14012), the kinase activity remaining reads like this: (inhibitor concentration 0.1 µM) 96%; (inhibitor concentration 1 µM) 97%; (inhibitor concentration 10 µM) 68%.

As for TBK1 (UniProt Q9UHD2), the kinase activity remaining runs as follows: (inhibitor concentration 0.1 µM) 110%; (inhibitor concentration 1 µM) 87%; (inhibitor concentration 10 µM) 96%.

As to MARK3 (UniProt P27448), the kinase activity remaining was determined as 113% (inhibitor concentration 0.1 µM), 115% (inhibitor concentration 1 µM) and 110% (inhibitor concentration 10 µM).

Take IKK epsilon: the kinase activity remaining reads like this: (inhibitor concentration 0.1 µM) 98%; (inhibitor concentration 1 µM) 95%; (inhibitor concentration 10 µM) 44%.

As for p38 alpha MAPK, the kinase activity remaining worked out at 94% (inhibitor concentration 0.1 µM), 94% (inhibitor concentration 1 µM) and 83% (inhibitor concentration 10 µM).

Regarding MLK3 (UniProt Q16584), the kinase activity remaining amounted to 114% (inhibitor concentration 0.1 µM), 102% (inhibitor concentration 1 µM) and 73% (inhibitor concentration 10 µM).

S6K1: the kinase activity remaining by setting is: (inhibitor concentration 0.1 µM) 99%; (inhibitor concentration 1 µM) 95%; (inhibitor concentration 10 µM) 80%.

In the case of HIPK3 (UniProt Q9H422), the kinase activity remaining (inhibitor concentration 0.1 µM) worked out at 112%, the kinase activity remaining (inhibitor concentration 1 µM) was 108% and the kinase activity remaining (inhibitor concentration 10 µM) came to 96%.

Regarding PKC gamma, the kinase activity remaining (inhibitor concentration 0.1 µM) turned out to be 118%, the kinase activity remaining (inhibitor concentration 1 µM) stood at 110% and the kinase activity remaining (inhibitor concentration 10 µM) was found to be 101%.

TESK1 (UniProt Q15569): the kinase activity remaining is 112% (inhibitor concentration 0.1 µM), 111% (inhibitor concentration 1 µM) and 101% (inhibitor concentration 10 µM).

Take GCK (UniProt P35557): the kinase activity remaining (inhibitor concentration 0.1 µM) amounted to 109%, the kinase activity remaining (inhibitor concentration 1 µM) turned out to be 89% and the kinase activity remaining (inhibitor concentration 10 µM) amounted to 19%.

As to CDK2-Cyclin A (UniProt P24941), the kinase activity remaining by setting is: (inhibitor concentration 0.1 µM) 111%; (inhibitor concentration 1 µM) 93%; (inhibitor concentration 10 µM) 57%.

Regarding DYRK2 (UniProt Q92630), the kinase activity remaining (inhibitor concentration 0.1 µM) is 101%, the kinase activity remaining (inhibitor concentration 1 µM) turned out to be 105% and the kinase activity remaining (inhibitor concentration 10 µM) was found to be 52%.

IRAK4 (UniProt Q9NWZ3): the kinase activity remaining by setting is: (inhibitor concentration 0.1 µM) 94%; (inhibitor concentration 1 µM) 62%; (inhibitor concentration 10 µM) 24%.

Turning to GSK3 beta, the kinase activity remaining came out at 126% (inhibitor concentration 0.1 µM), 99% (inhibitor concentration 1 µM) and 88% (inhibitor concentration 10 µM).

As to PAK5 (UniProt Q9P286), the kinase activity remaining is, setting by setting: (inhibitor concentration 0.1 µM) 108%; (inhibitor concentration 1 µM) 101%; (inhibitor concentration 10 µM) 101%.

Turning to PRK2 (UniProt Q16513), the kinase activity remaining runs as follows: (inhibitor concentration 0.1 µM) 108%; (inhibitor concentration 1 µM) 101%; (inhibitor concentration 10 µM) 81%.

Turning to CHK2 (UniProt O96017), the kinase activity remaining by setting is: (inhibitor concentration 0.1 µM) 112%; (inhibitor concentration 1 µM) 51%; (inhibitor concentration 10 µM) 9%.

For MNK1 (UniProt Q9BUB5), the kinase activity remaining (inhibitor concentration 0.1 µM) came out at 105%, the kinase activity remaining (inhibitor concentration 1 µM) came out at 103% and the kinase activity remaining (inhibitor concentration 10 µM) worked out at 83%.

Regarding IGF-1R, the kinase activity remaining reads like this: (inhibitor concentration 0.1 µM) 101%; (inhibitor concentration 1 µM) 108%; (inhibitor concentration 10 µM) 114%.

On to IR, for which the kinase activity remaining (inhibitor concentration 0.1 µM) amounted to 123%, the kinase activity remaining (inhibitor concentration 1 µM) is 125% and the kinase activity remaining (inhibitor concentration 10 µM) was found to be 133%.

On to ROCK 2, for which the kinase activity remaining was 112% (inhibitor concentration 0.1 µM), 96% (inhibitor concentration 1 µM) and 95% (inhibitor concentration 10 µM).
